These results are taken from PubChem BioAssay AID1259415 (National Center for Advancing Translational Sciences (NCATS), 2018).

The whole screen tested about 410,000 compounds, of which about 18,000 (4.4%) were called active. Not shown: some 7% with an inconclusive outcome. No stated cut-off is given here; in the data, active means activity change below about -60%; inconclusive means no clear call, values can overlap the other calls; inactive means above about -39%. The list comes from a sample in which actives are over-represented; it also holds similar structures and randomly drawn compounds.
On the % scale 0 is the no-effect control and ±100 the full control effect.

The experiment is described as follows: qHTS Assay for inhibitors of the human cytomegalovirus (HCMV). The conditions noted are these: HFF cells, HCMV-luciferase reporter, 72 h; at 57.5 µM; active compounds read low. An excerpt:
NCGC Assay Overview: Infection with human cytomegalovirus (HCMV) continues to pose significant threats for pregnant women and immunocompromised hosts. HCMV causes serious morbidity and mortality in transplant recipients, and congenital HCMV is the leading infectious cause of mental retardation and deafness in children. In the 1990s, the annual costs associated with the disease burden of congenital CMV were estimated at around $2 billion. A HCMV vaccine is not available yet and HCMV therapies result in intolerable side effects and emergence of drug resistant viruses. […] Towards this goal we have developed and characterized a luciferase HCMV reporter that was initially used in 96 well plates and then optimized to 1536-well plates for utilization in screening of the MLSMR collection, the NGCG diversity collection and the NCGC Pharmaceutical Collection of approved and investigational drugs.
NCGC Assay Protocol Summary:
This is a cell-based assay for HCMV inhibition in HFFs cells. The screening used 2 compound doses and the HCMV-luciferase at MOI of 1 PFU/cell. Cells were treated and infected with HCMV. At 72 h post infection cell lysates were collected and luciferase activity was determined using the Glomax-Multi + Detection System (Promega, Madison, WI). Data were normalized to the controls for basal activity (buffer only) and known HCMV inhibitors Salinmoycin.
1536-well assay protocol for the assay:
(1) Add 3 ul CMV/HFF cell culture. 1000 cells/well in DMEM nirmal media.
(2) Incubate 16 hr at 37C.
(3) Add 23 nl control compound, 10uM of Salinomycin.
(4) Add 23 nl compounds in DMSO solution.
(5) Add 3 ul CMV suspension. Final 1 puf/ul, Virus stock 2000pfu/ul
(6) Incubate 72 hrs at 37C.
(7) Add 4 ul OneGlo Luc Reagent.
(8) Incubate 5 min at room temperature.
As for `COc1ccc2oc(-c3ccc(C)c(NC(=O)c4sc5ccccc5c4Cl)c3)nc2c1`, the activity change, negative = inhibition was 47.4% (inactive). On to `CCN(C(=O)Cn1cc(S(=O)(=O)N2CCN(c3ccccc3F)CC2)c2ccccc2c1=O)c1ccc(C)c(C)c1`, for which the activity change, negative = inhibition is 3.86% (inactive).

As to `CN(Cc1cccs1)C(=O)Cc1c[nH]c2ccccc12`, the activity change, negative = inhibition was 26% (inactive). Next, `CCc1ccc(NC(=O)c2nn(-c3ccc(C)cc3)c(=O)n(C)c2=O)cc1`: -12.5% (inactive); `COc1ccc(-c2nc3scc(CCNS(=O)(=O)c4cc(F)ccc4OC)n3n2)cc1OC`: 34.6% (inactive); `O=S(=O)(c1ccc(Cl)s1)N1CCC2(CC1)OCCO2`: -18.3% (inactive). With `COc1ccc(N2CCN(S(=O)(=O)c3ccc(-c4coc(C)n4)cc3)CC2)cc1`, the activity change, negative = inhibition is -11.2% (inactive). The result for `CCOc1ccc(/C(O)=C2/C(=O)C(=O)N(Cc3cccnc3)C2c2ccc(N(C)C)cc2)c(C)c1` (centres undefined) reads 19.8% (inactive); that for `CCc1nc(C)cn1S(=O)(=O)c1cc([N+](=O)[O-])ccc1Cl`, -98.5% (active). With `CC(=O)c1cccc(OCC(=O)OCC(=O)Nc2cc(S(=O)(=O)N3CCCCC3)ccc2C)c1`, the activity change, negative = inhibition was 9.96% (inactive). The result for `C=C(C)CNC(=S)Nc1ccc(S(=O)(=O)Nc2cnc3ccccc3n2)cc1` reads -30.9% (inactive); that for `COC(=O)c1ccc(NC(=O)c2ccccc2NS(=O)(=O)c2ccccc2)cc1`, -105% (active); that for `COC(=O)c1ccc(COc2ccc(C#N)cc2)o1`, -13.9% (inactive). Next, `COc1ccc(Cc2nnc(N/N=C/c3ccccc3O)[nH]c2=O)cc1OC`: -97.9% (active); `Cc1ccc(Nc2nnc(-c3ccc(C)c(S(=O)(=O)N4CCCCC4)c3)c3ccccc23)cc1`: -7.76% (inactive). The result for `COC(=O)C1C(=O)NCC1c1ccc(OC)cc1` (centres undefined) reads 19.2% (inactive); that for `Cn1c(=O)c2c(ncn2CC(=O)Nc2cccc(C(F)(F)F)c2)n(C)c1=O`, 2.82% (inactive). In the case of `Cc1ccc(S(=O)(=O)N(C)C)cc1NC(=O)COC(=O)C1COc2ccccc2O1` (centres undefined), the activity change, negative = inhibition was 19% (inactive). The result for `Cc1cc(C)cc(NC(=O)Cc2csc(C)n2)c1` reads 53.8% (inactive); that for `CC(C)CC(=O)Nc1ccc(Cc2ccncc2)cc1`, -32.9% (inactive); that for `Oc1ccc(N2CCN(C(=S)NCc3ccccc3)CC2)cc1`, -63.6% (active). With `COc1ccccc1-c1n[nH]nc1C1=CC(=O)CC(C)(C)C1`, the activity change, negative = inhibition is -4.89% (inactive).

For `O=C(Nc1nnc(C2=COCCO2)o1)c1ccc([N+](=O)[O-])s1`, the activity change, negative = inhibition is -20.1% (inactive). Regarding `CCOc1ccccc1NC(=O)C1CCCN(S(=O)(=O)c2ccccc2)C1` (centres undefined), the activity change, negative = inhibition is -62% (active). Next, `COc1cccc(CNS(=O)(=O)c2csc(C(N)=O)c2)c1`: -30.1% (inactive).

On to `CCOC(=O)c1c(-c2ccc(C)cc2)csc1/N=C(\C)C1=C(O)c2ccccc2C1=O`, for which the activity change, negative = inhibition was -62.8% (active). The result for `CCCN(CCC)C(=O)C(Cc1ccccc1)NS(=O)(=O)c1ccc2c(c1)c(=O)n(C)c(=O)n2C` (centres undefined) reads 1.57% (inactive); that for `CCN(C(=O)c1sc2cc(OC)ccc2c1Cl)c1ccccc1`, -99.2% (active); that for `CC(=O)c1ccc(NC(=O)CSc2nc(-c3ccccc3F)nc3c2c(=O)n(C)c(=O)n3C)cc1`, 0.932% (inactive).

Take `COc1ccc(-n2c(SC)nc3sc4c(c3c2=O)CCN(C(C)=O)C4)cc1`: the activity change, negative = inhibition is 24.9% (inactive). Next, `Cc1ccc(-c2cc(C(F)(F)F)c(C#N)c(SCC(=O)Nc3ccccc3)n2)cc1`: 1.85% (inactive). On to `COc1ccc(-c2csc(C(O)c3cccc(Cl)c3)n2)cn1` (centres undefined), for which the activity change, negative = inhibition was -37.6% (inactive). `O=C1NC(=O)N(CCc2ccc(F)cc2)C(=O)/C1=C/C=C/c1ccccc1`: the activity change, negative = inhibition was -71.6% (active). Next, `COc1ccc(C)cc1NC(=O)COCc1cc(-c2cccs2)on1`: -10.8% (inactive); `COC(C(=O)NCc1ccccc1C)c1ccccc1` (centres undefined): -7.11% (inactive). As for `Cc1cc(Cl)ccc1OCC(=O)N(Cc1ccc(N(C)C)cc1)C1CCS(=O)(=O)C1` (centres undefined), the activity change, negative = inhibition was 15.4% (inactive). On to `CCOc1ccc(Br)cc1S(=O)(=O)N1CCC(C(=O)O)CC1`, for which the activity change, negative = inhibition is -26.6% (inactive). The result for `Cc1ccc(F)cc1NC(=O)CCSc1nc(-c2ccco2)cc(C(F)(F)F)n1` reads -17% (inactive); that for `COC(=O)[C@@H]1CCCN1C(=O)c1cc(COc2cccc3cccnc23)on1`, -61.4% (active); that for `Cc1ccc(C(C(=O)NCC2CCCO2)N(C(=O)c2snc(C(N)=O)c2N)c2ccc(C(C)C)cc2)o1` (centres undefined), -9.39% (inactive). For the compound `O=C(CC(c1cccs1)N1Cc2ccccc2C1=O)Nc1ccc(F)c(F)c1` (centres undefined), the activity change, negative = inhibition is -28.8% (inactive). Next, `CCc1ccc(-n2nc(C)c3c(C)cc(=O)n(CC(=O)Nc4ccc(F)cc4C)c32)cc1`: 5.24% (inactive); `COCCNc1nc(-n2nc(C)cc2C)nc2sc3c(c12)CCCC3`: -6.15% (inactive). The result for `CC(C)(C)c1ccc(CN2C(=O)CN=C(c3ccccc3)c3ccccc32)cc1` reads -79.6% (active).
